Laboratory results as given in PubChem BioAssay (NCATS).
“And” between values parts separate entries of the source, which are not always exact repeats. Identical values can stand only once. Inconclusive results are not listed. The source made the active and inactive calls. Unless noted, calls follow the shape of the dose curve; as a rule, active = well fitted curve in the direction sought with a large enough effect; inconclusive = small, poorly fitted or top-dose-only effect, or another doubt; inactive = no such curve, though single readings can be large; an effect the other way counts as inactive or inconclusive.

How the values were obtained:
[1] = Cell Viability - MRC5 (AID 434; calls by dose curve;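 also: potency is read from the fitted curve at half-maximal effect; potency reflects cytotoxicity seen as loss of intracellular ATP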); details: MRC5 lung fibroblast viability, qHTS
In short: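 AC50 values come from Hill-equation fits of intracellular ATP loss, measured by CellTiter-Glo luminescence. Normal lung fibroblasts (MRC5) had 40 hr compound treatment at 37 C, normalized between DMSO and 100 uM tamoxifen.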

[2] = molecular target: Mitogen-activated protein kinase 10 (Mus musculus) (UniProt Q61831); experiment: JNK3 AlphaScreen Assay (AID 530; active = well fitted curve in either direction with a large enough effect, not every such curve was filed as active;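 also: kinase came from lysate of stimulated human HepG2 cells; signal reports phosphorylation of biotinylated GST-cJun 1-79 at Ser73 with 10 µM ATP; % is scaled to controls: 0 for no effect and ±100 for the full control effect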); details: JNK3 lysate, c-Jun phosphorylation; series mostly up to 57.1 µM
In short: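 Kinase buffer: 20 mM Tris-HCl pH 7.6, 10 mM MgCl2, 1 mM DTT, 0.1 mM Na3VO4, 0.01% Tween-20; ATP 10 uM. Substrate biotin-GST-cJun(1-79), enzyme from activated HepG2 lysates. Detection by Ser73 phospho-antibody AlphaScreen.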

[3] = Cell Viability - Renal Proximal Tubule (AID 545); details: renal proximal tubule cells viability; series mostly up to 91.7 µM; also: nearly all actives have a fitted effect of over 40% in size
In short: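 Rat renal proximal tubule primary cells, 1000/well, exposed to compounds for 40 hr at 37 °C in complete medium; cellular ATP read by CellTiter-Glo luminescence. AC50 from concentration-response fitted with standard Hill equation.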

[4] = Cellular Toxicity (caspase-3) HepG2 (AID 654); details: HepG2 caspase-3 activation, luminescence, 0% = DMSO only, 100% = tamoxifen; series mostly up to 92.2 µM;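 also: cells exposed to compound for 16 hours before reading; 0% = DMSO alone and 100% = caspase signal from 100 µM tamoxifen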
In short: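 Luminescent Caspase-Glo 3/7 readout after 16 hr compound exposure of human hepatocellular carcinoma HepG2 cells at 37 °C; qHTS concentration-response, normalized DMSO = 0%, 100 uM tamoxifen = 100%; AC50 by standard Hill equation.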

[5] = Cellular Toxicity (caspase-3) SHSY5Y (AID 657); details: SH-SY5Y caspase-3 activation, DMSO zero, 10 µM staurosporine = 100%; series mostly up to 91.7 µM
In short: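 SH-SY5Y human neuroblastoma cells, 1500/well, exposed to compound for 16 hours at 37 °C in complete medium. Caspase-3/7 activity read by Caspase-Glo luminescence after 1 hr at room temperature, normalized to DMSO and 10 uM staurosporine; AC50 from Hill fit.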

[6] = Cellular Toxicity (caspase-3) H-4-II-E (AID 663); details: H-4-II-E rat hepatoma; Potency: caspase-3 activation; series mostly up to 92.2 µM;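 also: cells exposed to compound for 16 hr before readout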
In short: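 Caspase 3/7 activation measured by luminescent aminoluciferin substrate cleavage after 16 hr compound treatment of H-4-II-E cells in complete medium. Increase normalized between DMSO (basal) and 100 uM tamoxifen (100%); Hill-equation AC50 from concentration-response.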

[7] = Cellular Toxicity (caspase-3) N2a (AID 665); details: N2a cells, luminescence, normalized: DMSO 0%, 10 µM staurosporine 100%; series mostly up to 92.2 µM;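 also: compound exposure lasted 16 h at 37 °C before readout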
In short: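 Luminescent Caspase-Glo 3/7 readout in N2a mouse neuroblastoma cells after 16 h compound exposure at 37 °C. Signal scaled to DMSO (basal) and 10 uM staurosporine (100%). Concentration-response fitted with Hill equation for AC50.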

[8] = Cellular Toxicity (caspase-3) Renal Proximal Tubule (AID 667); details: renal proximal tubule cells; series mostly up to 91.7 µM;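 also: cells exposed to compound for 16 hours at 37 °C before detection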
In short: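 Freshly isolated primary rat kidney proximal tubule cells, 1000/well, treated 16 hr at 37 °C, then Caspase-Glo 3/7 luminescence after 1 hr. Normalized to DMSO and 10 uM staurosporine; AC50 from Hill fit.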

[9] = Cell Viability - LYMP2-001 (AID 921); details: LYMP2-001 lymphoblastoid cell viability; series mostly up to 92.2 µM;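 also: 0% = DMSO only and full inhibition = tetraoctylammonium bromide control wells; nearly all actives have a fitted effect of over 70% in size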
In short: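 Human lymphoblastoid LYMP2-001 cells, 2500 per well, in complete medium, treated 24 h at 37 C. Viability from cellular ATP by CellTiter-Glo luminescence; AC50 from Hill-equation fits of qHTS concentration-response.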

[10] = MultiTox-Fluor Cytotoxicity Assay - LYMP1-003 - Dead Cells (AID 961); details: LYMP1-003 lymphoblastoid cells, dead-cell protease fluorescence; series mostly up to 92.2 µM; also: nearly all actives have a fitted effect of over 70% in size
In short: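 Dead-cell protease release, detected as bis-AAF-R110 fluorescence at 485/520 nm, was measured in LYMP1-003 cells after 16 h compound treatment at 37 C. AC50 values came from Hill-modeled qHTS curves normalized to DMSO (0%) and 15 uM tetraoctylammonium bromide (100%).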

[11] = Cell Viability - LYMP1-003 - Assay at 24 hr (AID 963); details: LYMP1-003 lymphoblastoid cell viability; series mostly up to 92.2 µM;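 also: plate controls were DMSO only for no effect and tetraoctylammonium bromide positive control for full effect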
In short: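 CellTiter-Glo luminescence (intracellular ATP) read after 24 hr, 37 C compound exposure of 2500 LYMP1-003 human lymphoblastoid cells/well in complete medium; qHTS concentration series; AC50 via standard Hill equation.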

[12] = Cell Viability - LYMP1-003 - Assay at 40 hr (AID 964); details: LYMP1-003 lymphoblastoid viability; series mostly up to 92.2 µM; also: % is scaled to controls: 0 for no effect and ±100 for the full control effect; nearly all actives have a fitted effect of over 60% in size
In short: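 LYMP1-003 lymphoblastoid cells, 2500/well; 5 hr preincubation, 40 hr compound exposure, 37 C; CellTiter-Glo 30 min RT; luminescence; Hill-fit AC50. Positive control tetraoctylammonium bromide.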

[13] = Cell Viability - LYMP2-009 (AID 968); details: LYMP2-009 lymphoblastoid cell viability; series mostly up to 92.2 µM;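 also: 0% = DMSO alone and the full-kill end = tetraoctylammonium bromide at 92 µM; nearly all actives have a fitted effect of over 55% in size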
[14] = Cell Viability - LYMP2-021 (AID 974); details: LYMP2-021 lymphoblastoid cells viability; series mostly up to 92.2 µM;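 also: compound exposure lasts 24 hours at 37 °C; % is scaled to controls: 0 for no effect and ±100 for the full control effect; nearly all actives have a fitted effect of over 55% in size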
In short: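 ATP luminescence (CellTiter-Glo, 30 min RT) after 24 h compound exposure at 37 C; 2500 human lymphoblastoid cells/well, 5 h settle beforehand. Cytotoxicity = concentration-dependent ATP drop, AC50 by Hill fit.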

[15] = Cell Viability - LYMP2-006 (AID 978); details: LYMP2-006 lymphoblastoid cell viability, qHTS; series mostly up to 92.2 µM;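 also: cells exposed to compound for 24 hours; % is scaled to controls: 0 for no effect and ±100 for the full control effect; nearly all actives have a fitted effect of over 60% in size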
In short: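 Human lymphoblastoid cells (LYMP2-006), 2500/well in complete medium, were treated with compound for 24 hr at 37 C. Cellular ATP was read by CellTiter-Glo luminescence after 30 min, and AC50 values came from Hill-equation fits of concentration-response data.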

[16] = Cell Viability - LYMP2-008 (AID 980); details: LYMP2-008 lymphoblastoid cell viability, qHTS; series mostly up to 92.2 µM; also: % is scaled to controls: 0 for no effect and ±100 for the full control effect; nearly all actives have a fitted effect of over 60% in size
In short: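 Luminescent ATP read-out (CellTiter-Glo, 30 min RT) after 24 hr compound exposure at 37 C of human lymphoblastoid cells in complete medium. Decrease in ATP taken as cytotoxicity; AC50 derived by standard Hill fit of qHTS concentration-response data.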

[17] = Cell Viability - LYMP2-018 (AID 985); details: LYMP2-018 lymphoblastoid cells, viability (qHTS); series mostly up to 92.2 µM;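 also: plate controls were DMSO only for no effect and tetraoctylammonium bromide at 92 µM for full effect; nearly all actives have a fitted effect of over 50% in size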
In short: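 2500 cells/well; 5 hr 37 C; cmpd 24 hr 37 C, complete medium; CellTiter-Glo 30 min RT; luminescence. Tetraoctylammonium bromide positive control. AC50 via Hill fit.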

[18] = Cell Viability - LYMP1-002 - Assay at 24 hr (AID 993); details: LYMP1-002 lymphoblastoid cells viability; series mostly up to 92.2 µM; also: % is scaled to controls: 0 for no effect and ±100 for the full control effect
In short: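 CellTiter-Glo luminescence (intracellular ATP) after 24 h compound exposure, 37 C, in LYMP1-002 human lymphoblastoid cells; decreased ATP taken as cytotoxicity. AC50 from standard Hill fit of concentration-response curves.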

[19] = qHTS assay for environmental chemicals that activate the Aryl hydrocarbon Receptor (AhR) signaling pathway (AID 651777); details: 1A2-DRE human hepatoma cells, luciferase, 24 h; activation: hits give high values; also: % of control where 0% means no effect; nearly all actives have a fitted effect of over 15% in size
In short: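 Concentration–response screening used 1,200 1A2-DRE cells per well, 24 hr compound exposure (37 C, 5% CO2), and One-Glo luminescence as the AhR-driven CYP1A2 reporter signal.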

[20] = qHTS assay for small molecule activators of the human pregnane X receptor (PXR) signaling pathway (AID 720659; call rule not given here; also: 0% is about no effect); details: DPX-2 HepG2 CYP3A4-luciferase, 24 h; series mostly up to 92.3 µM

CCC[N+](=O)[O-]
inactive: Potency [1] > 92 µM | Potency [2] | outcome [3] | outcome [4] | outcome [5] | Potency [6] | outcome [7] | outcome [8] | Potency [9] | Potency [10] | outcome [11] | Potency [12] | Potency [13] | Potency [14] | Potency [15] | Potency [16] | Potency [17] | Potency [18] | activation [19] 1.28% | outcome [20]

CCOP(=S)(OCC)SCCSCC
inactive: Potency [1] > 92 µM | outcome [3] | outcome [4] | outcome [5] | outcome [7] | outcome [8] | Potency [9] | Potency [10] | Potency [12] | Potency [13] | Potency [14] | Potency [15] | Potency [16] | Potency [17] | Potency [18] | activation [19] 1.01% and -2.18%

O=[N+]([O-])CCO
inactive: Potency [1] > 92 µM | outcome [4] | Potency [6] | outcome [7] | Potency [10] | outcome [11] | Potency [13] | Potency [14] | Potency [15] | Potency [17] | Potency [18] | activation [19] -2.02% | outcome [20]

Nc1ccc2ccccc2c1
inactive: Potency [1] > 92 µM | Potency [2] | outcome [3] | outcome [4] | outcome [5] | outcome [7] | outcome [8] | Potency [9] | Potency [12] | Potency [13] | Potency [14] | Potency [15] | Potency [16] | Potency [17] | Potency [18] | outcome [20]

CC(C)(C)c1ccccc1O
inactive: Potency [2] | outcome [3] | outcome [4] | Potency [6] | outcome [7] | Potency [9] | Potency [10] | outcome [11] | Potency [13] | Potency [15] | Potency [16] | Potency [17] | Potency [18] | activation [19] 1.34% and -1.14% | outcome [20]

O=[N+]([O-])c1ccc2c3c(cccc13)CC2
inactive: Potency [1] > 92 µM | Potency [2] | outcome [4] | outcome [5] | Potency [6] | outcome [7] | outcome [8] | Potency [9] | outcome [11] | Potency [12] | Potency [13] | Potency [14] | Potency [15] | Potency [16] | Potency [17] | Potency [18] | outcome [20]

CCSC(=O)N1CCCCCC1
inactive: Potency [1] > 92 µM | outcome [3] | outcome [4] | outcome [5] | Potency [6] | outcome [7] | Potency [9] | Potency [10] | outcome [11] | Potency [13] | Potency [14] | Potency [16] | Potency [17] | Potency [18] | activation [19] -0.667% and 0.714% | outcome [20]

C=CCCC#N
inactive: Potency [1] > 92 µM | outcome [4] | outcome [5] | Potency [6] | outcome [7] | outcome [8] | Potency [9] | Potency [10] | outcome [11] | Potency [12] | Potency [13] | Potency [14] | Potency [15] | Potency [16] | Potency [17] | Potency [18] | outcome [20]

ClCc1ccccn1
inactive: Potency [1] > 92 µM | outcome [3] | outcome [7] | outcome [8] | Potency [9] | Potency [10] | outcome [11] | Potency [12] | Potency [14] | Potency [15] | Potency [16] | Potency [17] | Potency [18] | activation [19] -0.85% and 1.26% | outcome [20]

C=CC=O
inactive: Potency [1] > 92 µM | Potency [2] | outcome [3] | outcome [4] | outcome [5] | Potency [6] | outcome [7] | outcome [8] | Potency [9] | Potency [10] | outcome [11] | Potency [12] | Potency [14] | Potency [15] | Potency [16] | Potency [17] | activation [19] 1.3% | outcome [20]

O=[N+]([O-])c1ccc(Cl)cc1
inactive: outcome [3] | outcome [4] | outcome [5] | Potency [6] | outcome [7] | outcome [8] | Potency [9] | Potency [10] | outcome [11] | Potency [12] | Potency [13] | Potency [14] | Potency [15] | Potency [16] | Potency [17] | Potency [18] | activation [19] -0.207% and 4.63% | outcome [20]

Nc1c(Cl)cc([N+](=O)[O-])cc1Cl
inactive: Potency [2] | outcome [3] | outcome [4] | outcome [5] | Potency [6] | outcome [7] | outcome [8] | Potency [9] | Potency [10] | outcome [11] | Potency [13] | Potency [14] | Potency [15] | Potency [16] | activation [19] -0.0582% and 1.9% | outcome [20]

NC1CCC(CC2CCC(N)CC2)CC1 (stereo unspecified)
inactive: Potency [1] > 92 µM | Potency [2] | outcome [3] | outcome [4] | outcome [5] | Potency [6] | outcome [7] | outcome [8] | outcome [11] | Potency [12] | Potency [13] | Potency [14] | Potency [15] | Potency [16] | activation [19] -0.669% and 0.679% | outcome [20]

CC(C)CC(C)N (stereo unspecified)
inactive: Potency [1] > 92 µM | Potency [2] | outcome [3] | outcome [4] | outcome [5] | Potency [6] | outcome [8] | Potency [9] | Potency [10] | Potency [12] | Potency [13] | Potency [14] | Potency [15] | Potency [16] | Potency [17] | Potency [18] | activation [19] 0.111% | outcome [20]

C=CCCl
inactive: Potency [1] > 92 µM | Potency [2] | outcome [3] | outcome [4] | outcome [7] | Potency [9] | outcome [11] | Potency [12] | Potency [13] | Potency [14] | Potency [15] | Potency [16] | Potency [17] | Potency [18] | activation [19] 1.05% | outcome [20]

ClC(Cl)c1ccccc1
inactive: Potency [1] > 92 µM | Potency [2] | outcome [3] | outcome [4] | outcome [5] | Potency [6] | outcome [7] | outcome [8] | Potency [9] | Potency [10] | outcome [11] | Potency [12] | Potency [13] | Potency [14] | Potency [16] | Potency [17] | Potency [18] | activation [19] -2.06% | outcome [20]
